Shown are actives, neighbours in structure and some others; about 1.3% of the full set was active somewhere.
a7 integrin act: activators of alpha7 integrin expression for muscular dystrophy. Potency, µM (titrated, usually from 38.3 µM), actives largely listed as activators. 350,000 compounds, 0.064% hits. AID 624291. alpha7betagal myoblasts, beta-gal FDG fluorescence, 48 h; further: nearly all actives have a fitted effect of over 60% in size
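Alpha7betagal+/- myoblasts (passage 13) were plated 16-24 hr, then exposed to compounds (1:260 dilution of DMSO stock) for 48 hours at 37C. After MPER lysis, β-galactosidase reporter activity was read as FDG fluorescence (ex 480/em 540) after 30 minutes.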
PKM2 activator: increases activity of human pyruvate kinase M2 | P14618 | purified PKM2, Kinase-Glo ATP luminescence, activation; response scale: 0% is enzyme alone, no compound | Potency, µM (series often up to 57.5 µM), actives largely listed as activators | 260,000 compounds, 0.34% hits | AID 1631; further: nearly all actives have a fitted effect of over 55% in size
Target sequence (P14618 whole entry, looked up): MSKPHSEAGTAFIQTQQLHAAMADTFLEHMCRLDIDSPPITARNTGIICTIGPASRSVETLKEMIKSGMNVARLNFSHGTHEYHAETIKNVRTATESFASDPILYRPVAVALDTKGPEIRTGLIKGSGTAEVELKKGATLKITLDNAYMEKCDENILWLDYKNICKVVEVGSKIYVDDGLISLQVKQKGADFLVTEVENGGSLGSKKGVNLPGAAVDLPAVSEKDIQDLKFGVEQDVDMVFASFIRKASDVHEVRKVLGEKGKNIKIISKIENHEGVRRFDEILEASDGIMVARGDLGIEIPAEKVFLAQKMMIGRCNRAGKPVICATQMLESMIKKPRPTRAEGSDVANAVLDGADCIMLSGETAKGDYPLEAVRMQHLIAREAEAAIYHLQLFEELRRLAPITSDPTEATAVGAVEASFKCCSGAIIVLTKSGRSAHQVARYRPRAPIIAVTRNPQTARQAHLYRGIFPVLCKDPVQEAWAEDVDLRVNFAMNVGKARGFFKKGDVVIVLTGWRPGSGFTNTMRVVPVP
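Kinase-Glo luminescence reports ATP generated from ADP (0.1 mM) and PEP (0.5 mM) by purified hPK-M2 after 1 h at room temperature, pH 7.2 imidazole buffer; intermediate enzyme activity allows detecting inhibitors and activators.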
Apoferritin bind: binds horse apoferritin like a general anesthetic; P02791; apoferritin/1-aminoanthracene competitive binding, fluorescence; 350,000 compounds, 0.074% hits; Potency, µM (doses to about 77.5 µM), hits mostly inhibitors; AID 485281; further: nearly all actives have a fitted effect of over 20% in size
Target sequence (P02791 2-175 limits assumed): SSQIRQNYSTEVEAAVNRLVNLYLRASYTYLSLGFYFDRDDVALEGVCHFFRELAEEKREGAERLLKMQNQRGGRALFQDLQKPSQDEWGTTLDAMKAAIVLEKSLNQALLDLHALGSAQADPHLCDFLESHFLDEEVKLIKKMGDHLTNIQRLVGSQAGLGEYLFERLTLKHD
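In PBS, apoferritin at 10 uM is loaded with 1-AMA from a 50% saturated solution. After 10 min of compound exposure at ambient temperature, reduced 535 nm fluorescence indicates probe displacement.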
BRCA1 expr up: increases BRCA1 expression; MCF7-BRCA1-FFLuc reporter, luminescence, 48 h; response scale: scaled: vehicle 0%, 10 µM genistein 100%; Potency, µM (series often up to 46.1 µM), most hits filed as activators; 380,000 compounds, 1.1% hits; further: nearly all actives have a fitted effect of over 80% in size
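Using MCF7 cells harboring a BRCA1 firefly luciferase reporter, plated 2 h before compound pinning, the screen measured luminescence after 48 h incubation. Responses were normalized to DMSO and 10 microM genistein, then fitted for concentration-effect.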
IL2 activator: activates IL-2 in a cell-based reporter assay. activation, % (series mostly up to about 46 µM). 360,000 compounds, 0.065% hits. IL-2 activation reporter assay, cell-based qHTS; stimulated with anti-CD3/CD4/CD28 beads; in transgenic mouse T cells. AID 652025; in the data active means activation above about 50%; inconclusive means mostly about 30% to 49%
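Using fluorescent plate cytometry, EGFP and DsRed are detected in transgenic mouse T cells stimulated 18 h at 37 degrees C with antibody-coated beads after 60 min compound pretreatment.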
Hits are given with their value; n = inactive; u = inconclusive; x = not tested or not shown; [ ] = remark or other dose. Unless noted, the call rests on the fitted dose curve; in most records, active means well fitted curve in the direction sought with a large enough effect; inconclusive means small, poorly fitted or top-dose-only effect, or another doubt; inactive means no such curve, though single readings can be large; an effect the other way counts as inactive or inconclusive.

SMILES	a7 integrin act	PKM2 activator	Apoferritin bind	BRCA1 expr up	IL2 activator
Cc1ccccc1Oc1ccc(Oc2ccccc2C)nn1	n	n	n	7.1µM	n
COc1ccc(COC(=O)N/C=C/c2ccco2)cc1	n	n	n	n	n
COc1ccc(C2Nc3ccccc3C(=O)N2Cc2ccccc2)cc1COc1ccc([N+](=O)[O-])cc1 (stereo not given)	x	x	x	n	x
O=C(O)c1ccc(/C=N\Nc2ccccn2)cc1	n	x	x	2.5µM	n
O=C(CCOc1ccccc1F)N1CCN(c2ccccc2O)CC1	n	n	n	11µM	n
CCOC(=O)c1c(-c2ccco2)csc1NC(=O)COC(=O)c1cnccn1	n	x	x	n	n
COc1ccc(Br)cc1CNC(=O)c1cc2ccccn2n1	x	x	n	x	x
O=C(CSc1ncccn1)NCc1cccc(Cl)c1	n	n	n	11.2µM	n
C=C(C)C1CC=C(C)C(=NNC(=O)c2ccncc2)C1 (stereo not given)	n	x	x	n	n
C/C(=N\OCC(=O)NCC(F)(F)F)c1cc2ccccc2o1	n	n	n	13µM	n
COc1ccc2nc(/C=N/NC(=O)CCNC(=O)OC(C)(C)C)ccc2c1	n	n	n	6.31µM	n
COc1ccc(-n2[nH]c3c4c(ncc3c2=O)CCCCC4)cc1	x	x	n	x	x
C/C(Cc1ccccc1)=N\NC(=O)CNC(=O)c1ccc(Cl)cc1	n	n	n	n	n
O/C(=C\c1nc2ccccc2[nH]1)c1cccs1	n	n	n	12.6µM	n
O=C(c1ccco1)N1CCn2c1nc1ccccc12	n	n	n	7.08µM	n
CCOCc1nnc(NC(=O)c2ccc(OC)cc2)s1	n	n	n	12.6µM	n
COc1ccc(/C=C/c2nc3ccccc3c(=O)n2-c2cccc(C(F)(F)F)c2)cc1	x	x	n	x	x
CC(Sc1nc2ccccc2c(=O)n1C)C(=O)Nc1ccc2c(c1)OCCO2 (stereo not given)	n	x	x	n	n
Cc1cccc(C(=O)Nc2nc3ccc(S(C)(=O)=O)cc3s2)c1	n	n[11.5 µM]	n	3.2µM	n
CCOC(=O)c1cc2c(ccn2C)n1CC(=O)N1CCN(c2cccc(C(F)(F)F)c2)CC1	n	32µM	u	n	n
CCOC(=O)c1c(NC(=O)c2cc(-c3cccc(Cl)c3)on2)sc(C(C)=O)c1C	x	x	n	x	x
CSc1cccc(NC(=O)Nc2ccc(Cl)cc2)c1	n	n	n	7.94µM	n
CN(CCCC1CCCC1)C(=O)CCc1nnc(-c2ccccc2)o1	n	n	u	u	n
Cc1n[nH]c(=S)n1/N=C/c1ccc(OCc2ccc(Cl)cc2)cc1	n	n	n	5µM	n
CCN(CC)C(=O)Cn1c(C)c(/C=C/c2cc[n+](C)cc2)c2ccccc21	n	n	n	n	115
SMILES	a7 integrin act	PKM2 activator	Apoferritin bind	BRCA1 expr up	IL2 activator
CCc1ccccc1NC(=O)c1ccc2c(O)c(S(=O)(=O)c3ccccc3)c(=O)[nH]c2c1	x	x	n	x	x
CC(C)C(=O)Nc1cccc(-c2cnc3ccccc3n2)c1	n	n	n	11µM	n
Cc1ccc(C)c(NC(=O)Cn2cc(C(=O)c3ccncc3)c(=O)c3cc(F)ccc32)c1	x	x	n	x	x
CO[C@H]1/C=C\O[C@@]2(C)Oc3c(C)c(O)c4c(O)c(c(C=NN5CCN(C6CCCC6)CC5)c(O)c4c3C2=O)NC(=O)C(C)=CC=C[C@H](C)[C@H](O)[C@@H](C)[C@@H](O)[C@@H](C)[C@H](OC(C)=O)[C@H]1C	x	x	x	n	x
CCN1/C(=C2/SC(=S)N(NC(C)=O)C2=O)Sc2ccc(OC)cc21	n	n	n	n	n
COc1cccc2cc(CC(=O)c3cc(C)ccc3C)c(=O)oc12	n	x	n	n	n
CC(C)(C)C(=O)Oc1ccc2cc(-c3ccc4ccccc4n3)c(=O)oc2c1	n	n	n	14µM	n
COc1cccc(C(=O)Nc2cnn(C(C)C)c2)c1	n	n	n	3.55µM	n
Cc1ccc(C(=O)N2CCc3cc(CNC(=O)COc4ccccc4)ccc32)cc1	x	x	n	x	x
Cn1nnc2c(NCc3ccccc3Cl)ncnc21	x	x	n	x	x
Cc1ccc2nc(-c3ccncc3)[nH]c2c1	n	n[11.5 µM]	n	2.82µM	n
O=C(/C=C1\C(=O)Nc2ccccc21)/C=C1\C(=O)Nc2ccccc21	n	1.4µM	n	n	n
Nc1cccc(C(=O)OCC(=O)c2ccccc2)c1	n	n	n	7.9µM	n
COc1cccc(C(=O)Nc2cccc(SC)c2)c1	n	n	n	12.6µM	n
Cn1nc(-c2ccc(F)cc2)nc2c(=O)n(C)c(=O)nc1-2	x	x	x	n	x
Cc1ccc(-c2ccc(SCC(=O)NCC3CCCO3)nn2)cc1 (stereo not given)	n	n	n	n	n
Cc1cc(C)cc(NC(=O)C(=O)NCC(c2ccc3c(c2)OCO3)N2CCOCC2)c1 (stereo not given)	x	x	n	x	x
Cc1ccc(C(=O)CN2C(=O)NC3(CCCCCC3)C2=O)c(C)c1	n	x	x	6.31µM	n
Cc1nn(CC(=O)NCc2ccc(N(C)C)cc2)c(=O)c2c(C)n(-c3ccc(Cl)cc3)nc12	x	x	n	x	x
CNc1ccc(C=C2c3ccccc3-c3ccccc32)cc1	x	x	x	n	x
C[C@H](C(=O)O)c1cccc(C(=O)c2ccccc2)c1	x	x	n	n	n
C/C(=N/NC(=O)c1cccs1)c1cccs1	n	n	n	3.5µM	n
Nc1ccc2oc(-c3ccccc3Cl)cc(=O)c2c1O	n	n	u	7.1µM	n
N/C(=N\OC(=O)c1ccc2c(c1)OCO2)c1ccncc1	u	n	n	4.47µM	n
COc1ccc(CN2C(=O)CS/C2=N/N=C/c2ccccc2)cc1	n	n	n	4µM	n
SMILES	a7 integrin act	PKM2 activator	Apoferritin bind	BRCA1 expr up	IL2 activator
S=C(NCCc1ccccc1)NCc1cccc(Cl)c1	n	n	u	n	n
COc1ccc(Nc2nc(N)nc(CSc3nccn3C)n2)cc1	n	n	n	3.2µM	n
COc1ccc2nc(SCC(O)c3cccc(Br)c3)[nH]c2c1 (stereo not given)	x	x	n	x	x
Cc1ccc(-c2nc(C#N)c(NCc3ccco3)o2)cc1	n	n	n	u	n
Cc1ccc(OCCOc2ccc(Br)cc2)c([N+](=O)[O-])n1	n	n	n	3.2µM	n
CC(=O)Nc1ccc2nc(-c3cccs3)[nH]c2c1	n	n	n	6.3µM	n
COc1cc([C@@H]2c3cc4c(cc3[C@H](O)[C@H]3COC(=O)[C@@H]23)OCO4)cc(OC)c1OC	x	x	x	n	x
Cc1cc(C)n(CCN(C)C(=O)CCc2nnc(CCC3CCCCC3)o2)n1	n	n	n	11.2µM	n
Cc1cc(Cl)ccc1OCC(=O)OCC(=O)Nc1ccc(Cl)cn1	n	x	x	n	n
C=CCCCCCCCCCBr	x	x	n	x	x
CCOc1ccc(-c2ccc(SCC(=O)NCC3CCCO3)nn2)cc1 (stereo not given)	n	n	n	3.98µM	n

Bioassay records deposited in PubChem by National Center for Advancing Translational Sciences (NCATS).
